According to ChEMBL document CHEMBL4513149, “CO-ADD screening of MMV (CH) - MMV compounds” (2021):
Measured potencies and affinities stand elsewhere.

System: Cryptococcus neoformans
Conditions: Concentration 20 uM; ASSAY_TEST Inhibition of Fungal Growth; detection method Resazurin; Absorption (OD600-OD570); plate type 384well; NBS; CORNING #3640

Compound | Inhibition
CC1=NN(c2nc3ccccc3s2)C(=O)C1Cc1cccc2ccccc12 (stereo not given) | -5.86%
O=C(NC1CC1)c1ccc(N2CCC(Cc3ccccc3)CC2)nc1 | -7.07%
O=C(Nc1cccc(Cl)c1)c1cnc(N2CCN(c3ccncc3)CC2)c(Cl)c1 | -9.48%
Nc1ncnc2c1ncn2C[C@@H](O)[C@@H](O)C(=O)O [ERITADENINE] | -6.54%
COc1ccc(CCN2CCC(NCc3cccc(N(C)C)c3)CC2)cc1 | -2.71%
CNC(=O)C1Cc2c([nH]c3cc(Cl)ccc23)C2(CCN(CCc3ccccc3)CC2)N1 (stereo not given) | -13.49%
O=C(C1CCN(c2nnc(-n3cccc3)s2)CC1)N1CCC(Cc2ccccc2)CC1 | -9.35%
CC(C)NCC(=O)Nc1cccc(C(=O)Nc2cccc(C(F)(F)F)c2)c1 | -11.79%
CC(=O)Nc1ccc(NC(=O)c2cc(-c3cc(Cl)ccc3O)n[nH]2)cc1 | 0.66%
O=C(NC1CCN(c2ccnc3ccccc23)C1)c1cccc(C(F)(F)F)c1 (stereo not given) | -3.95%
O=C(c1ccc(F)cc1)N(CCNc1ccccc1)c1ccccc1 | -9.35%
COc1ccccc1C(C)NCC(=O)Nc1cc(C(F)(F)F)ccc1Cl (stereo not given) | -4.09%
COc1ccc(C2=NN(C3CCCCCC3)C(=O)C2(C)C)cc1OCCCCOc1ccc(-c2nn[nH]n2)cc1 | -17.73%
O=C(C(Cc1c[nH]c2ccccc12)NS(=O)(=O)c1ccc(Cl)cc1)N1CCCCC1 (stereo not given) | -6.5%
COc1ccc(C2(C(=O)Nc3ccc(Br)cc3)CCCC2)cc1 | -2.31%
CCC(C)NC(=O)c1ccc(NC(=O)C2(c3ccccc3)CCCC2)cc1 (stereo not given) | 9.11%
CN(C)c1cc(NC(=O)Nc2ccccc2)c2ccccc2n1 | -2.57%
CNC(=O)C1Cc2ccccc2N1C(=O)Cc1ccc(F)cc1 (stereo not given) | -12.98%

Compound | Inhibition
CCOc1ccccc1C(=O)Nc1cccc(-c2nc3ncccn3c2C)c1 | -7.75%
NS(=O)(=O)c1cccc(-c2ccc3ncc(N4CCOCC4)nc3c2)c1 | -9.08%
CC(=O)N(CCN(C(=O)c1ccc(F)cc1)c1ccccc1)c1ccccc1 | -8.06%
Cc1ccc(Oc2ccc(NC(=O)CNc3ccccc3N3CCCC3=O)cc2)cc1 | -10.82%
CC(Oc1cccc(Cl)c1)C(=O)Nc1ccc2oc(-c3ccncc3)nc2c1 (stereo not given) | -15%
Cc1ccc(C(=O)Nc2ccc(S(=O)(=O)O)c3cc(S(=O)(=O)O)cc(S(=O)(=O)O)c23)cc1NC(=O)c1cccc(NC(=O)Nc2cccc(C(=O)Nc3cc(C(=O)Nc4ccc(S(=O)(=O)O)c5cc(S(=O)(=O)O)cc(S(=O)(=O)O)c45)ccc3C)c2)c1 [SURAMIN] | 2.45%
O=C(C1CCN(c2cc(-n3cccc3)ncn2)CC1)N1CCc2ccccc2C1 | 3.06%
Cc1nnc(NCc2cccc(Cl)c2)c2ccccc12 | -11.95%
O=C(Nc1cnc2ccccc2c1)c1cccc(-n2cnnn2)c1 | -9.7%
OCc1ccc(-c2cncc(Nc3cccc(Cl)c3)c2)cc1 | -14.16%
COc1cccc2c(C)nc(N=C(N)N)nc12.O=C(O)C(F)(F)F.O=C(O)C(F)(F)F | -13.06%
COc1ccc2nc(C)cc(OCC(=O)Nc3ccccc3OC)c2c1 | -5.56%
CC(C)(C)OC(=O)N1CCC(Cn2nc(-c3cnc4ccccc4c3)c3c(N)ncnc32)CC1 | -9.75%
O=C(NCCN1CCCC1)c1cc(NCCN2CCOCC2)nc2ccc(Cl)cc12 | -7.83%
c1cc(C2=NCCN2)cc(-c2cc(-c3ccc(C4=NCCN4)cc3)no2)c1 | -10.15%
Cl.O[C@@H](c1cc(C(F)(F)F)nc2c(C(F)(F)F)cccc12)[C@H]1CCCCN1 | 1.73%
CC(Oc1ccccc1)C(=O)Nc1nc(-c2ccccn2)cs1 (stereo not given) | -5.96%
